Results from PubChem BioAssay (NCATS).
“And” between values parts separate entries of the source, which are not always exact repeats. Identical values can stand only once. Results filed as inconclusive are left out. The source made the active and inactive calls. Calls come from the whole dose curve; as a rule, active = well fitted curve in the direction sought with a large enough effect; inconclusive = small, poorly fitted or top-dose-only effect, or another doubt; inactive = no such curve, though single readings can be large; an effect the other way counts as inactive or inconclusive.

Columns and labels:
[1] = Viability qHTS for spleen associated tyrosine kinase inhibitor (SYKi) naive MV4-11 cells (AID 1963823); note: nearly all actives have a fitted effect of over 40% in size
Outline: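 Viability of MV4-11 AML cells lacking prior SYK inhibitor exposure is scored by CellTiter-Glo luminescence following 72 hr compound incubation at 37 C, 5% CO2, seeded at 500 cells per well.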

[2] = Viability qHTS for spleen associated tyrosine kinase inhibitor (SYKi) drug resistant MV4-11 cells (AID 1963824); note: nearly all actives have a fitted effect of over 35% in size
Outline: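 SYK inhibitor-resistant MV4-11 AML cells, 500 per well, added to predispensed compounds and incubated 72 hr at 37 C, 5% CO2. Viability measured by CellTiter-Glo luminescence after 10 min at room temperature.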

[3] = Quantitative highthroughput screen to assess conditional lethalithy of P12 Ichikawa cells grown in RPMI1640 with untreated serum (RPMI+s) (AID 1963881); details: Potency: viability; note: nearly all actives have a fitted effect of over 35% in size; for Viability: series mostly up to about 46 µM
Outline: (§1)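 Each medium arm—HPLM with 10% dialyzed FBS, or RPMI1640 with 5 mM glucose and 10% untreated or dialyzed FBS—was screened against an 11-point, 3-fold compound titration for 48 h at 37 °C, with CellTiter-Glo luminescence as endpoint.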

[4] = Quantitative highthroughput screen to assess conditional lethalithy of SEM cells grown in RPMI1640 with unreated serum (RPMI+s) (AID 1963883); note: nearly all actives have a fitted effect of over 35% in size
Outline: as §1

[5] = Quantitative highthroughput screen to assess conditional lethalithy of SEM cells grown in RPMI1640 with dialyzed fetal bovine serum (RPMI+ds) (AID 1963884); note: nearly all actives have a fitted effect of over 35% in size; for Viability: series mostly up to about 46 µM
Outline: as §1

[6] = Cellular viability qHTS for adrenocortical cancer (ACC) cell line SW-13 (AID 1963989); details: SW-13 ACC cells viability, CellTiter-Glo, 48 h; activity (max response): hits give low values; note: nearly all actives have a fitted effect of over 65% in size
Outline: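 IC50 and maximal-response values come from four-parameter logistic fits of titration data. SW-13 cells in serum-free medium received compounds (up to 46 uM final) for 48 h before CellTiter-Glo luminescence.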

[7] = Cellular viability qHTS for adrenocortical cancer (ACC) cell line NCI-H295R (AID 1963990); note: nearly all actives have a fitted effect of over 60% in size
Outline: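 Adrenocortical carcinoma cells, suspended at 300 000 cells/mL in serum-free DMEM plus ITS, rested overnight before pin transfer of compound. After two days' incubation, ATP-dependent luminescence was recorded and curve-fitted.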

[8] = Quantitative highthroughput screen to assess conditional lethalithy of SEM cells grown in Human Plasma-Like Medium with dialyzed fetal bovine serum (HPLM+ds) (AID 1963882); note: nearly all actives have a fitted effect of over 35% in size; for Viability: series mostly up to about 46 µM
Outline: as §1

[9] = Quantitative highthroughput screen to assess conditional lethalithy of P12 Ichikawa cells grown in RPMI1640 with dialyzed fetal bovine serum (RPMI+ds) (AID 1963880); details: Potency: P12-Ichikawa viability; note: nearly all actives have a fitted effect of over 35% in size
Outline: as §1

[10] = Quantitative highthroughput screen to assess conditional lethalithy of P12 Ichikawa cells grown in Human Plasma-Like Medium with dialyzed fetal bovine serum (HPLM+ds) (AID 1963879); details: Potency: viability; note: nearly all actives have a fitted effect of over 35% in size; for Viability: series mostly up to about 46 µM
Outline: as §1

Measured: Potency
Potency is the fitted concentration of half-maximal effect.

CN1CCN(CCOc2cc(OC3CCOCC3)c3c(Nc4c(Cl)ccc5c4OCO5)ncnc3c2)CC1
active: [1] 6.51 µM and 5.9 µM | [2] 9.2 µM and 9.34 µM | [3] 29.6 µM | [4] 6.62 µM | [5] 10.5 µM | [6] 3.98 µM | [7] 31.6 µM

CN(c1ncccc1CNc1nc(Nc2ccc3c(c2)CC(=O)N3)ncc1C(F)(F)F)S(C)(=O)=O
active: [1] 366 nM | [2] 731 nM | [8] 2.96 µM | [4] 2.64 µM | [5] 1.05 µM | [6] 31.6 µM

Cn1c2ccccc2c2c3c(c4c5ccccc5n(CCC#N)c4c21)CNC3=O
active: [1] 65.1 nM | [2] 259 nM | [8] 0.372 µM | [4] 0.526 µM | [5] 0.418 µM | [7] 3.55 µM

Nc1nc(Cl)nc2c1ncn2[C@@H]1O[C@H](CO)[C@@H](O)[C@H]1F
inactive: [9] | [3] | [8] | [4] | [5]
active: [1] 82 nM | [2] 164 nM

Cc1nc2c(-c3cnc(N)nc3)nc(N3CCOCC3)nc2n1C(C)C
active: [1] 209 nM | [2] 326 nM and 468 nM | [10] 0.0029 µM | [7] 0.562 µM

C[C@@H]1CC(=O)NN=C1c1ccc(NN=C(C#N)C#N)cc1
active: [1] 13300 nM | [2] 15000 nM | [9] 26.4 µM | [8] 18.7 µM | [5] 16.6 µM

COC1=C(OC)C(=O)C(CCCCCCCCCCO)=C(C)C1=O
active: [1] 10600 nM | [2] 10.6 µM and 13.2 µM | [6] 4.11 µM and 25.1 µM
inactive: [10] | [8] | [4]
